The list is not random: actives were taken first. Their share in the collection is about 1.1%.
MOR-DOR ag-1 = agonists of OPRM1-OPRD1 heterodimerization, primary screen, cell-based, luminescence. Mu-type opioid receptor (Homo sapiens) + Delta-type opioid receptor (Homo sapiens), …. cells. activation, % at 9.3 µM. 340,000 compounds, 0.3% hits. AID 504326, 2011;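 further: 0% = vehicle-treated cells and 100% = reference agonist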
Target sequence (P35372 whole entry, looked up): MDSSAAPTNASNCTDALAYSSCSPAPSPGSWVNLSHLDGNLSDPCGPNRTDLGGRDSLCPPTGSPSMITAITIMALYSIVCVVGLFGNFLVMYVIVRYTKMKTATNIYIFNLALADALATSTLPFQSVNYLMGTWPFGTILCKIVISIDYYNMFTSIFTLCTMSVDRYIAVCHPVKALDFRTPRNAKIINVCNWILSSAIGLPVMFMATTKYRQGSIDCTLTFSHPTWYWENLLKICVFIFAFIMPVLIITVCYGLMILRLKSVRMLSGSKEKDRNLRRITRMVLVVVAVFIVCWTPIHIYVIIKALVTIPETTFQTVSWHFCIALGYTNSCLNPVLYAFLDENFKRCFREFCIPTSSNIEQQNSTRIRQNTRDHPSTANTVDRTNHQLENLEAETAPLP
Target sequence (P41143 whole entry, looked up): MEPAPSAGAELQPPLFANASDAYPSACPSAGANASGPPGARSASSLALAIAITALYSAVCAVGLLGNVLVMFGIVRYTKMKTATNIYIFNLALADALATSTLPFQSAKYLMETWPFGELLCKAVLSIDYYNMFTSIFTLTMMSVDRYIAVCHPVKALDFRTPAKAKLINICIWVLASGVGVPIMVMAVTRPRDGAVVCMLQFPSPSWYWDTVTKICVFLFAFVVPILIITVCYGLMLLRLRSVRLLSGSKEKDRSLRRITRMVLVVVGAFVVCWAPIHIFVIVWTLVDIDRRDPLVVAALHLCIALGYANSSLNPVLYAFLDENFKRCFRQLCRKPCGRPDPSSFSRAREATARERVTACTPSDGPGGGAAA
HTR5A ag ctr = HTR5A agonists in luminescence cell assay, primary screen, counter-screen for OPRM1-OPRD1 heterodimer agonist project, full-deck HTS; 5-hydroxytryptamine receptor 5A (Homo sapiens), P47898; cell-based; activation, % at 9.3 µM; 340,000 compounds, 0.61% hits; in the data active means activation mostly above about 9.5%, no sharp cut-off; inactive means mostly below about 7.6%;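 further: 0% = cells with vehicle only and 100% = reference agonist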
HTR5A inv ag = HTR5A inverse agonists in luminescence cell assay, primary screen, counter-screen for OPRM1-OPRD1 heterodimer inverse agonist project, full-deck HTS. inhibition, % at 9.3 µM. 5-hydroxytryptamine receptor 5A (Homo sapiens), P47898. 340,000 compounds, 0.083% hits. AID 504634, 2011. HTR5A cell line, inverse agonism; in the data active means inhibition mostly above about 23%, no sharp cut-off; inactive means mostly below about 18%;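 further: 0% = cells with DMSO and 100% = no-cell wells with DMSO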
MOR-DOR inv ag = inverse agonists of MOR-DOR heterodimerization, primary screen, cell-based, luminescence; Mu-type opioid receptor (Homo sapiens) + Delta-type opioid receptor (Homo sapiens), …; cell-based MOR-DOR heterodimer luminescence, inverse agonism; inhibition, % at 9.3 µM; 340,000 compounds, 0.21% hits; in the data active means inhibition above about 22%, passing the limit was not always enough;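 further: 0% = cells with DMSO and 100% = wells without cells with DMSO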
MOR-DOR ag-2 = OPRM1-OPRD1 heterodimerization promoters, counter-screen for HTR5A agonist project, cell-based, luminescence. shares compounds with HTR5A ag ctr. AID 504913, 2011. 800 compounds, 13% hits. activation, % at 9.3 µM. U2OS counter-screen cells, complementation luminescence, 3 h
HTR5A ag conf = HTR5A agonists, retest of hits, confirmation, cell-based, luminescence; shares compounds with HTR5A ag ctr; HTR5A agonist cell assay; activation, % at 9.3 µM; 800 compounds, 17% hits; in the data active means activation above about 17%;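 further: 0% = cells with vehicle only and 100% = full reference agonist response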
An asterisk follows results filed as active; · = no result given. Unless noted, no stated cut-off is given here; in the data, active means activation above about 18%; inactive means the rest.

SMILES	MOR-DOR ag-1	HTR5A ag ctr	HTR5A inv ag	MOR-DOR inv ag	MOR-DOR ag-2	HTR5A ag conf
O=C(Nc1cc(Cl)cc(Cl)c1)c1ccno1	-3.3	-2.5	9.3	14.9	·	·
Cc1cccc2c(=O)n3c(cc12)-c1[nH]c2ccccc2c1CC3	14.9	14.8*	-56.9	-65.2	3.3	-0.5
CCOC(=O)C1=C(COC(=O)/C=C/c2ccco2)NC(=O)NC1C (stereo unspecified)	3.7	16.0*	3.1	-23.5	3.6	0.1
CCc1cc2cc(C(=O)Nc3ccc(C)cc3)sc2s1	7.0	14.3	-38.4	-42.9	·	·
O=C(CN1CCN(S(=O)(=O)c2ccc(Br)cc2)CC1)N/N=C/c1ccccc1C(=O)O	-3.2	1.1	-4.1	15.9	·	·
O=c1cc(CSc2nnc(NC3CCCCC3)s2)nc2sccn12	-4.0	-0.2	-10.0	18.8	·	·
COc1ccc2cc3cc(C(=O)Nc4ccc5c(c4)OCCO5)oc3nc2c1	1.9	24.8*	-20.8	-9.3	4.5	4.2
Cc1nc(NC(=O)c2cc3ccccc3o2)ccc1Br	0.9	21.5*	-51.8	-4.7	3.6	0.4
Cc1cccc2cc(CNCC3CCCO3)c(Cl)nc12 (stereo unspecified)	-0.9	15.0*	-41.4	4.8	0.2	-1.4
CCCCNC(=O)CCn1c(=O)c2ccccc2n(Cc2ccc(Cl)cc2)c1=O	-0.8	17.8*	-47.4	4.9	1.1	-1.9
N/C(=N\OC(=O)c1ccc(Cl)cc1[N+](=O)[O-])c1ccccn1	10.9	25.6*	-2.4	-54.4	-0.2	-5.5
CC1(NC(=O)CCc2ccccc2)CCN(CCCc2ccccc2)C1=O (stereo unspecified)	-0.6	5.2	-5.4	3.3	·	·
O=C(O)c1nccnc1C(=O)NCCc1c[nH]c2ccccc12	-3.4	15.9*	-5.3	17.9	-0.1	11.8
O=C1c2cc([N+](=O)[O-])ccc2-c2cc(Br)c(N=C(NO)C(F)(F)F)cc21	6.3	21.0*	-80.7	-27.4	19.1*	-0.2
COc1ccc(/C=N/NC(=O)c2ccn[nH]2)cc1COc1ccc(Cl)cc1Cl	7.1	25.6*	-67.2	-44.4	1.3	-0.9
COc1ccc(-c2cc(C(=O)OCC(=O)c3ccc(C)c([N+](=O)[O-])c3)c3ccccc3n2)cc1	-2.3	-0.8	-26.3	12.1	·	·
O=C(COc1ccc2c(c1)OCO2)Nc1ccc2c(c1)oc1ccccc12	3.4	16.0*	-58.2	-18.1	6.2	8.2
N/C(=N\OC(=O)c1ccc2ccccc2c1)c1ccccn1	4.2	16.2*	-42.3	-21.6	-0.6	-1.1
Cc1ccnc(NC(=O)c2ccccc2[N+](=O)[O-])c1	-0.4	7.9	9.9	2.4	·	·
CNC(=O)c1cc(Nc2nnc(C)c3ccccc23)ccc1OC	-1.2	0.8	18.3	7.1	·	·
NC(=O)C1=C(N=C2CCCCC2)CCCC1	-2.9	17.6*	-68.6	15.0	0.3	5.9
CN1CCN(C(=O)CCN2C(=O)/C(=C/c3ccc(F)cc3)SC2=S)CC1	1.1	-0.8	1.9	-6.1	·	·
CCOCCc1nnc(NC(=O)c2cc(OC)c(OC)cc2[N+](=O)[O-])s1	-2.0	-3.4	9.3	10.4	·	·
Cc1ccc(S(=O)(=O)NCc2cccnc2)cc1C(=O)N1CCCC1	-0.5	-4.3	11.4	2.6	·	·
CC(C)(C)c1ccc(S(=O)(=O)CCc2ccccn2)cc1	-2.2	24.2*	-66.8	12.5	1.1	4.0
SMILES	MOR-DOR ag-1	HTR5A ag ctr	HTR5A inv ag	MOR-DOR inv ag	MOR-DOR ag-2	HTR5A ag conf
O=C(CNS(=O)(=O)c1ccccc1)OCc1cccc([N+](=O)[O-])c1	1.2	-1.5	21.5	-5.6	·	·
NC1=NC(=O)/C(=C/c2cn(Cc3ccccc3)c3ccccc23)S1	4.0	16.4*	-18.8	-20.5	0.6	16.7*
CC1Oc2ccccc2N(CC(=O)Nc2ccc3c(c2)OCCO3)C1=O (stereo unspecified)	-1.4	-3.6	-11.8	7.6	·	·
CC(C)(C)NCCC(O)c1cc(C(F)(F)F)nc2c(C(F)(F)F)cccc12 (stereo unspecified)	10.2	0.4	-1.5	-52.5	·	·
CCN(C[C@H]1N[C@@](Cc2ccccc2)(C(=O)OC)[C@H]2C(=O)N(C)C(=O)[C@@H]12)C(=O)COc1ccccc1	-2.6	4.1	-15.3	12.3	·	·
Cc1ccccc1N1CCN(C2CCCN(C(=O)CCC(=O)N(C)C)C2)CC1 (stereo unspecified)	-1.2	0.7	-2.4	5.3	·	·
O=S(=O)(NCc1ccc2c(c1)OCO2)c1ccc(F)c(F)c1	-1.1	14.9*	-19.1	5.6	1.1	2.1
CCCN1C[C@H](CSC)C[C@@H]2c3cccc4[nH]cc(c34)C[C@H]21	2.2	90.4*	-322.9	-12.0	38.1*	-0.4
Cn1cc(CN2CCC(N3CCNC(=O)CC3)CC2)c(-c2ccccc2F)n1	-1.0	0.9	-2.4	4.5	·	·
COc1ccccc1CNC(=S)Nc1ccc2nc(N3CCN(C)CC3)cc(C)c2c1	-2.1	69.5*	-199.3	11.3	1.6	70.2*
N#Cc1ccc(OCC(=O)N2CCN(c3ccc(C(F)(F)F)cn3)CC2)cc1	-0.1	18.6*	-5.7	0.5	-0.6	-2.0
O=C(CCOc1cccc(Br)c1)Nc1ccc(F)c(S(=O)(=O)N2CCOCC2)c1	-1.3	-2.4	6.6	8.2	·	·
COc1ccc(-c2cc(-c3c(O)c(OC)c4occc4c3OC)[nH]n2)cc1	10.3	15.0*	-39.2	-51.1	-0.6	1.1
Cc1cc[n+](Cc2ccccc2)c(N)c1	-1.0	14.4*	-13.2	5.6	54.9*	-3.2
CCC(C)NS(=O)(=O)c1ccc(S(=O)(=O)N(CC(=O)Nc2ccccc2)Cc2ccco2)cc1 (stereo unspecified)	0.8	14.9*	-9.0	-4.0	-1.1	1.9
Cn1c(=O)[nH]c(=O)c2c1nc(N1CCNCC1)n2Cc1ccccc1	-2.7	0.8	-3.0	13.4	·	·
CN(CC(=O)Nc1cccc(F)c1)C(=O)C1CCC(C(=O)N(C)CC(=O)Nc2cccc(F)c2)CC1 (stereo unspecified)	-1.5	0.1	-0.5	7.8	·	·
CCSc1nnc2c(n1)OC(C)(C)Nc1ccccc1-2	-0.1	9.6	-10.3	0.3	·	·
CCOC(=O)c1sc(NNC(=O)c2ccc(F)cc2)nc1C	2.9	16.0*	-2.5	-14.5	-0.3	-2.4
CCN1CCN(c2c(Cl)cccc2NC(=O)c2cc3ccccc3o2)CC1	3.0	4.1	-9.8	-20.6	·	·
CCN(CC)C(CNC(=O)CSc1nnnn1-c1c(C)cccc1C)c1ccco1 (stereo unspecified)	1.0	20.0*	-55.0	-6.5	3.2	29.4*

Screening data: PubChem BioAssay, The Scripps Research Institute Molecular Screening Center
